High-throughput results: PubChem, The Scripps Research Institute Molecular Screening Center
MITF inh – human MITF inhibition, primary screen. O75030. AlphaScreen MITF homodimerization, bead proximity signal. inhibition, % at 2.6 µM. actives 0.91% (n = 650,000). AID 1259374; in the data active = inhibition above about 50%;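 also: 0% = vehicle wells with protein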
FBW7 act – activators of human E3 ligase FBW7. Q969H0. AlphaScreen FBW7–phospho-cyclin E peptide binding, activator screen. normalized activity (activation), % at 26.1 µM. actives 0.13% (n = 650,000); in the data active = normalized activity above about 1.9%;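 also: purified mutant Fbw7 with reduced substrate affinity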
GPR151 ag – activators of human GPR151; Q8TDV0; PathHunter beta-arrestin GPR151 cells, luminescence; activation, % at 11.2 µM; actives 1% (n = 650,000); in the data active = activation above about 4.9%;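 also: 0% = median of compound wells and 100% = cells with positive control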
Target sequence (Q8TDV0 whole entry, looked up): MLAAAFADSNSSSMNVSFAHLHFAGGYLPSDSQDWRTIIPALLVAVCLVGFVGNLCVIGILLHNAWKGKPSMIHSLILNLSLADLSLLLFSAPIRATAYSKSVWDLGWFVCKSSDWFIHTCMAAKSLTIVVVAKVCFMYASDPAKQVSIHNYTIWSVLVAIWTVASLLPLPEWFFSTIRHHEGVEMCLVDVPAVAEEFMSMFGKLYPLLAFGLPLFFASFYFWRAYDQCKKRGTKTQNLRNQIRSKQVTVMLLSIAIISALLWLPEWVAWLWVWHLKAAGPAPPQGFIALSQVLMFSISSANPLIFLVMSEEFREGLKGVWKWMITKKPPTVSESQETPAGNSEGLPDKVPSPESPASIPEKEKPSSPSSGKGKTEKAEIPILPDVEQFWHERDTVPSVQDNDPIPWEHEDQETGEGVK
TEAD-YAP block – TEAD-YAP interaction inhibition; HEK-TIYL cells, TEAD-Gal4/YAP UAS-luciferase luminescence; inhibition, % at 9.12 µM; actives 1.4% (n = 640,000); AID 1259422; in the data active = inhibition above about 32%;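 also: 0% = median of test compound wells and 100% = reference inhibitor wells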
MITF inh conf – confirmation of human MITF inhibitors; shares compounds with MITF inh; AlphaScreen MITF homodimerization, biotin/His-MITF beads; actives 16% (n = 4,700); AID 1259372; inhibition, % at 2.6 µM;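 active = inhibition above a cutoff derived from the DMSO control wells, cut at about 28% in these data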;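 also: 0% = MITF dimer wells with DMSO only; inhibitors lower the bead chemiluminescence by keeping MITF from dimerizing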
AS interf DR – AlphaScreen optical interference, dose response counter-screen; shares compounds with MITF inh; AlphaScreen optical interference counterscreen, cell-free; IC50, µM; actives 6% (n = 480); call rule not given here
AlphaScreen intf2 – optically interferes with AlphaScreen signal | actives 7.6% (n = 4,700) | shares compounds with MITF inh | inhibition, % at 2.6 µM | LysRS AlphaScreen counterscreen, signal interference, triplicate;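 active = inhibition above a cutoff derived from the DMSO control wells, cut at about 30% in these data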
Numbers without * were called inactive; . = no result shown. A selection: hits, their analogues and other compounds. The true share with any hit is near 3.5%.

SMILES	MITF inh	FBW7 act	GPR151 ag	TEAD-YAP block	MITF inh conf	AlphaScreen intf2	others
CC(C)(C)NC(=O)CSc1cn(CC(=O)N2CCCCC2)c2ccccc12	12.9	0.3	-1.1	0.1	.	.
O=C(NCc1ccco1)C1CN(C(=O)c2ccc(F)c(F)c2)C1	-1.4	-0.2	1.3	1.7	.	.
Cc1cc(NS(=O)(=O)c2ccc(NC(=O)CCCCC(=O)Nc3ccc(S(=O)(=O)Nc4cc(C)on4)cc3)cc2)no1	-9.4	-0.1	2.3	-0.4	.	.
COc1ccc(CN2CCN(Cc3ccccc3C)CC2)c(OC)c1	82.9*	0.1	0.0	9.6	9.6	3.9
O=S(=O)(Cc1ccc(F)cc1)NCC(c1ccsc1)N1CCOCC1 (stereo unspecified)	78.1*	0.0	0.1	6.0	-2.0	-0.7
O=C(NCCCN1CCOCC1)c1ccc2c(c1)NC(=O)C(CSCc1c(F)cccc1Cl)N2 (stereo unspecified)	-2.7	0.1	0.2	-10.8	.	.
CNC(=O)NC(=O)C(C)N1CCN(c2ccccn2)CC1 (stereo unspecified)	15.2	0.6	1.1	-5.2	.	.
CCN(CC)C(=O)C1CCCN(Cc2ccc(C(F)(F)F)cc2)C1 (stereo unspecified)	53.3*	0.0	0.3	14.5	-2.4	-1.6
CC(C(=O)Nc1ccc(I)cc1)N1C(=O)c2cccc3cccc1c23 (stereo unspecified)	-6.5	0.2	-1.3	7.3	.	.
Cc1ccc(CN2CCN(Cc3nc(C(C)C)cs3)CC2CCO)o1 (stereo unspecified)	0.5	-0.1	0.9	-4.6	.	.
CC1(C)CC(=O)C2=C(C1)N(c1ccc(Cl)cc1)C(N)=C(C#N)C2c1ccc(C(C)(C)C)s1 (stereo unspecified)	12.3	0.2	-1.8	8.1	.	.
CC(=O)NC(=S)NNC(=O)c1ccccc1O	76.2*	-1.6	-0.2	30.1	38.7*	100.3*
CCCOCc1ccc(O)c2ncccc12	81.1*	-1.8	0.0	22.2	79.8*	99.7*
COCCNCCOCCOc1c(C)cccc1C(C)(C)C	61.3*	-0.1	-2.4	-7.9	15.7	17.5
Cc1ccccc1C(=O)NCCCN(C)C	7.3	-0.1	-0.2	-5.6	.	.
COc1ccc2nc(CN3CCN(C(=O)C4CC4)CC3)[nH]c2c1	68.0*	-0.3	0.1	-5.5	12.6	13.4
O=S(=O)(NCC1CCCN(CCCn2cccn2)C1)c1cccc2cccnc12 (stereo unspecified)	14.7	0.1	0.0	7.3	.	.
Cc1cc(Cl)cc(C)c1OCCN1CCNCC1	54.8*	-0.2	2.6	-0.4	-4.1	-4.2
CC1(C(=O)N/N=C/c2cccnc2)CC1(Cl)Cl (stereo unspecified)	59.5*	0.0	0.4	6.2	-19.0	-0.1
Cc1cc(Cl)cc(Br)c1OCCCCn1cncn1	62.8*	0.1	-1.3	9.4	0.0	-4.2
Cc1ccc(Sc2cc(C(=O)NC3CCC(C)CC3)c3ccccc3n2)cc1 (stereo unspecified)	4.2	0.1	0.5	-3.0	.	.
CN1C(C(=O)c2ccccc2)=C(N)c2ccccc2S1(=O)=O	-2.6	-0.2	-1.0	12.8	.	.
COc1ccc(OC)c(N2C(=O)C3CC(C)=C(C)CC3C2=O)c1 (stereo unspecified)	4.5	0.0	-1.2	-0.9	.	.
CCOc1ccc(CN(CCc2ccc3c(c2)OCO3)Cc2cccc3ccccc23)cc1	52.5*	0.5	-1.2	-2.4	-5.2	-8.7
COc1cc(OC)c(OC)cc1CN1CCN(Cc2ccccc2Cl)CC1	74.8*	-0.2	-0.7	3.3	8.4	13.7
SMILES	MITF inh	FBW7 act	GPR151 ag	TEAD-YAP block	MITF inh conf	AlphaScreen intf2	others
COC(=O)C1=CN(C2CC2)C=C(C(=O)OC)C1c1cccc(O)c1	-16.6	-0.2	1.7	9.9	.	.
O=C(NNC(=S)NC1CCCCC1)C(=O)NNC(=S)NC1CCCCC1	62.2*	-0.5	-0.5	-2.0	7.9	-11.4
CCC1CCCCN1C(=O)Cn1c(=O)n(-c2ccc(F)cc2)c(=O)c2sccc21 (stereo unspecified)	-1.8	-0.1	1.5	13.9	.	.
O=C(NC(=O)N1CCCCC1)c1ccc(Cl)cc1	0.9	-0.1	-0.6	9.2	.	.
C(=N\N1CCN(Cc2cccc3ccccc23)CC1)/c1ccncc1	14.3	0.0	-0.9	-14.5	.	.
Cn1c(=O)[nH]c(=O)c2c1nc(NCCCO)n2Cc1ccc(Cl)cc1	16.9	0.1	-1.5	-5.2	.	.
Cn1c(SCCO)nc2c(c1=O)C1(CCCCC1)Cc1ccccc1-2	6.9	0.1	-0.6	4.3	.	.
CCc1cc2c3c(c1)C1(C(=O)N3C(C)(C)C=C2C)C(C#N)=C(N)OC2=C1C(=O)CC(C)(C)C2 (stereo unspecified)	13.7	-0.2	0.4	3.0	.	.
Cc1sc2ncnc(NCC(c3ccco3)N(C)C)c2c1C (stereo unspecified)	61.7*	0.2	-1.1	-9.2	13.0	13.6
CCN(CC)c1nc(-c2ccc(C)cc2)nc2ccccc12	-14.8	-0.1	-0.5	-15.8	.	.
O=C1c2c(Cl)c(Cl)c(Cl)c(Cl)c2C(=O)N1c1ccc(CCc2nc3ccccc3o2)cc1	1.8	0.7	-0.3	8.2	.	.
Cc1ccc2nc3sc(C(=O)Nc4c(C)[nH]c(=O)[nH]c4=O)c(N)c3cc2c1	0.1	0.3	1.0	-0.4	.	.
COc1cccc(C(=O)COC(=O)CCCC(=O)Nc2ccc([N+](=O)[O-])cc2)c1	62.1*	-0.1	2.2	8.2	11.0	13.7
C=CCc1cc(Cl)ccc1OCCCCn1ccnc1	68.0*	-0.1	-0.8	1.4	4.8	12.8
COc1nc(NCCCN2CCCC2=O)nc(-c2ccc(C(=O)N3CCN(C)CC3)cc2)n1	2.4	0.1	3.0	4.2	.	.
CS(=O)(=O)N(CC(=O)N1CCN(Cc2ccc3c(c2)OCO3)CC1)c1ccc(F)cc1	74.9*	0.1	0.3	2.2	-5.4	-1.7
CCCCCN(CCCCC)CC(=O)Nc1cc(C)nc2ccccc12	73.7*	-0.1	0.9	-1.2	-2.2	2.7
CC(C)[C@@H]1NC(=O)[C@H]2CN(Cc3cccc4ncccc34)CCN2C1=O	17.3	0.6	-1.2	5.3	.	.
O=C(NNC(=S)Nc1ccccc1)C(=O)NNC(=S)Nc1ccccc1	78.6*	-1.0	-0.3	-3.8	58.2*	-21.6
NS(=O)(=O)c1ccc(N=Cc2ccc(OC(=O)c3ccccn3)cc2)cc1	55.3*	-0.2	-1.6	-10.1	17.1	44.9*
CCNC(=O)N1CCN(c2ccc3cccc(-c4ccc(C)cc4)c3n2)CC1	3.6	0.1	0.6	7.4	.	.
CCC(C)NC(=O)CN(c1ccc(OC)c(OC)c1)S(=O)(=O)c1ccc(C)cc1 (stereo unspecified)	10.6	0.6	-0.6	-0.9	.	.
CN(C)CC(C)(C)CNC(=O)C1CCN(Cc2ccccc2Cl)CC1	62.8*	-0.1	-0.3	2.1	-20.2	-1.5
Cc1oc(C(=O)O)cc1CSCCSCc1cc(C(=O)O)oc1C	51.5*	-0.5	0.5	1.3	42.5*	15.8	AS interf DR=>6.48
O=C(/C=C/c1cn(-c2nc(-c3ccccc3)c3cc(Br)ccc3n2)[n+](-c2ccccc2)c1)c1ccccc1	76.6*	0.1	-0.7	-18.1	6.1	10.5
O=C(NCc1ccco1)C1CCN(Cc2cccc(Cl)c2Cl)CC1	51.0*	0.2	-0.2	5.6	-1.2	-2.0
COc1ccc(CNC(=O)CNCC2(N3CCOCC3)CCCCC2)cc1	55.1*	-0.3	0.4	1.7	-5.8	-3.3
